Many of the other results were omitted from the sample, so hits are more common in it than they were.
FECH inh – blocks human mitochondrial ferrochelatase activity. purified FECH, Ni-mesoporphyrin absorbance 550 nm. calls only at 10 µM (by protocol). actives 3.3% (n = 20,000). AID 1671448;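 active means enzyme reaction rate more than 3 SD below the solvent-only control wells on the same plate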;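 further: lower slope than DMSO wells means FECH inhibition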
Target sequence (P22830 whole entry, looked up): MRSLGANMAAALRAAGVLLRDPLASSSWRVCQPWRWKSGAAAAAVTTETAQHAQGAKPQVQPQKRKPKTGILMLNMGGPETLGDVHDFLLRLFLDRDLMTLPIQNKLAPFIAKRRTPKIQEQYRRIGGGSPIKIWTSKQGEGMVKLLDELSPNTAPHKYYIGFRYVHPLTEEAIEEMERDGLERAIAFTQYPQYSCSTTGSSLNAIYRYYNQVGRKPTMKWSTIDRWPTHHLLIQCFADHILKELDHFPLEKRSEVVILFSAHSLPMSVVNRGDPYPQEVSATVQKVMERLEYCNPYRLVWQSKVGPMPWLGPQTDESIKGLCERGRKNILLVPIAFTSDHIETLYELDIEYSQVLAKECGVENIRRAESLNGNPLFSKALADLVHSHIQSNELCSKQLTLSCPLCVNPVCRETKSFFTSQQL
Numbers without * were called inactive; i = inactive; + = active, no number.

SMILES | FECH inh
O=C(c1cc2sccc2[nH]1)N1CCCC(Cn2ccnc2)C1 (configuration not stated) | i
CCNC(=O)[C@@H]1CCCN1Cc1cc2cc3c(cc2[nH]c1=O)CCC3 | i
Cc1cccc(CN2CCCN(CC(=O)Nc3ccc(C)c(C)c3)S2(=O)=O)c1 | +
Cc1cccc(C)c1NCc1cc(=O)n2[nH]c(NCc3ccccc3)nc2n1 | i
NS(=O)(=O)c1ccc(CCNC(=O)c2nc(S(=O)(=O)Cc3ccccc3)ncc2Cl)cc1 | i
Cc1ccc(NS(=O)(=O)c2ccc(N)c(S(N)(=O)=O)c2)c(C)c1 | +
Cc1ccc2[nH]c(CCCNC(=O)c3ccc(-n4cnnc4)cc3)nc2c1C | i
Cc1cc(C)cc(NC(=O)NCCn2c(-c3ccncc3)nc3cccnc32)c1 | i
CN(C/C=C/c1ccco1)CC1(CO)CCCC1 | i
Cc1cccc(N(Cc2nc3nc(C)cc(C)n3n2)C(=O)C(C)(C)C)c1 | i
COc1ccccc1Cn1ccnc1-c1ccc(NC(C)=O)cc1 | i
Cc1ccc(-c2ncc3c(=O)n(Cc4ccncc4)c(=O)n(C)c3n2)cc1 | i
CCCc1c(C)nc2ncnn2c1Sc1ccc(NC(=O)c2cccc(OC)c2)cc1 | i
c1ccc(N2CCN(c3nc(Nc4ccc5c(c4)OCO5)c4cnn(-c5ccccc5)c4n3)CC2)cc1 | i
O=C(NCCc1ccccc1)N1CCCCC1CCn1ccnc1 (configuration not stated) | i
Cc1ccc(C2(O)CCN(C(=O)COCc3ccccc3)CC2)nc1 | i
CCc1cc(Sc2ccccc2NC(=O)c2cccc(F)c2)n2ncnc2n1 | i
CCOc1ccc(CNC(=O)COc2nc(C)nc3oc(C)c(C)c23)cc1 | i
CN(Cc1cccc(C(=O)Nc2nccs2)c1)Cc1cnccn1 | +
Cc1nc(-c2cccc(NC(=O)Nc3ccc(S(N)(=O)=O)cc3)c2)no1 | i
Cc1cc2nc(CSc3nnc4c(n3)[nH]c3ccccc34)cc(=O)n2o1 | +
COc1ccc(C(=O)Nc2ccccc2SCc2cc(=O)n3c(ncn3C(C)C)n2)cc1OC | i
COc1ccc(-n2c(CN3CCN(S(=O)(=O)c4cc(F)cc(F)c4)CC3)nc3cccnc32)cc1 | i
NS(=O)(=O)c1ccc(NC(=O)Cn2cnc(S(=O)(=O)N3CCCCC3)c2)cc1 | i
CNS(=O)(=O)c1ccc(CCc2nc(CCc3ccccc3)n[nH]2)cc1 | i
SMILES | FECH inh
Cc1cccc(CN2CCCN(CC(=O)Nc3ccc(F)cc3)S2(=O)=O)c1 | +
O=c1cc(CNc2ccc(Cl)cc2)nc2nc(NCc3ccc(F)cc3)[nH]n12 | i
Cc1ccc(OCCN(C)C(=O)c2ccc(Cn3nnnc3C)cc2)c(C)c1 | i
Cc1cc(N(C)C)nc(N2CCN(S(=O)(=O)c3ccc(F)cc3)CC2)n1 | +
CS(=O)(=O)N1CCN(c2cc(-c3cccc(F)c3)ncn2)CC1 | i
Cc1ccc(-c2cc(C(=O)Nc3ccc(S(N)(=O)=O)cc3)no2)cc1 | i
CCN(Cc1noc(C)n1)C(=O)c1cc(COc2cc(C)ccc2C)on1 | i
COc1cccc(NC(=O)N2CCC(n3cnc4cccnc43)CC2)c1 | +
COc1ccccc1C(C)N(C)C(=O)Nc1nc(-c2ccccc2)ns1 (configuration not stated) | i
COc1ccc(Nc2nc(NCCCOC(C)C)nc3c2cnn3-c2ccccc2)cc1 | i
Cc1ccc(NC(=O)CN2CCN(Cc3cccc(Cl)c3)S2(=O)=O)cc1 | +
O=C(CN1CCN(Cc2ccccc2Cl)S1(=O)=O)Nc1ccc(Cl)cc1 | i
COc1cccc(-c2c(Nc3ccc(C)cc3C)oc3c2c(=O)n(C)c(=O)n3C)c1 | i
COc1ccc(CNc2nc3nc(CNc4ccccc4F)cc(=O)n3[nH]2)cc1 | i
CCOC(=O)CCc1c(C)nc2nc(CNc3ccccc3OCC)[nH]n2c1=O | i
CCOc1ccccc1CN(C(=O)c1cn2cc(Cl)ccc2n1)C1CC1 | +
Cc1ccc(C(C)NC(=O)CN(Cc2cnn(C)c2)C2CC2)cc1 (configuration not stated) | i
Cc1cccc(C(C)C)c1NC(=O)CN1c2ccc(Br)cc2-c2ccccc2S1(=O)=O | i
Cc1ccc(CNC(=O)CN2CCCN(Cc3cccc(C)c3)S2(=O)=O)cc1 | i
Cc1noc(C)c1CCn1c(=O)c2cnc(-c3cccs3)nc2n(C)c1=O | i
Cc1cccc(CN2CCN(CC(=O)Nc3c(C)cc(C)cc3C)S2(=O)=O)c1 | i
CCCCNC(=O)c1cc2n(n1)CC(C)(C(=O)NCc1ccc(F)cc1)N(C)C2=O (configuration not stated) | i
O=c1c(Nc2ccc(F)cc2Cl)c(-c2ccc3c(c2)CCCC3)c1=O | +
COc1ccc(NC(=O)CSc2cc(N3CCCCC3)ncn2)cc1 | i
NS(=O)(=O)c1ccc(NC(=O)CN2C(=O)c3ccccc3S2(=O)=O)cc1 | i
SMILES | FECH inh
CNC(=O)c1ccc(Cn2c(=O)c3cc(OC)c(OC)cc3n(CC(N)=O)c2=O)cc1 | i
Cc1ccc(CNC(=O)C2(C)Cn3nc(C(=O)NCc4ccc(F)cc4)cc3C(=O)N2C)cc1 (configuration not stated) | i
Clc1nc(-c2ccccc2CN2CCOCC2)ns1 | i
Cc1cccc(N(Cc2nc3nc(C)cc(C)n3n2)C(=O)CC(C)C)c1 | i
Cc1ccc(N2C(=O)N(Cc3cc(=O)n4ccccc4n3)c3ccccc3S2(=O)=O)cc1 | i
COCCN(Cc1cccs1)C(=O)c1cn2cc(Cl)ccc2n1 | i
COc1ccc(C2C=C(c3ccccc3)Nc3nc(NS(=O)(=O)c4ccc(C)cc4)nn32)cc1 (configuration not stated) | i
CC(C)n1cnc2nc(CSc3ccccc3NC(=O)c3ccc(F)c(Cl)c3)cc(=O)n21 | i
CCCn1cnc2nc(CSc3ccccc3NC(=O)c3ccco3)cc(=O)n21 | +
CCOc1ccccc1C(=O)Nc1ccc(Sc2cc(CC)nc3ncnn23)cc1 | i
Cc1cccc(N(CC(=O)NCCN2CCNC2=O)S(C)(=O)=O)c1 | +
Cc1cccc(-c2nc3nc(CN4CCN(c5ccccc5)CC4)cc(=O)n3[nH]2)c1 | i
CCn1cc(CN(C(=O)c2nccc3ccccc23)C(C)C)cn1 | i
COC(=O)CN1CCN(C2CCN(C(C)=O)CC2)C(C)C1=O (configuration not stated) | i
COc1ccccc1-n1nc(CC(C)C)nc1C(C)n1ccnc1 (configuration not stated) | +
Cc1c(C(=O)NCCC2CCCN(C)C2)[nH]c2ccc(F)cc12 (configuration not stated) | i
O=C(Nc1nc2n(n1)C(c1ccccc1Cl)C=C(c1ccccc1)N2)c1ccccc1 (configuration not stated) | i
COc1ccc(Nc2c(-c3ccc4c(c3)CCCC4)c(=O)c2=O)cc1Cl | i
COc1cccc(NCc2cc(=O)n3[nH]c(NCc4ccc(F)cc4)nc3n2)c1 | i
CCn1nc(C)c(C(C)NC(=O)c2cc3ccccc3n2C)c1C (configuration not stated) | i
CCCc1nc(CN(C)C(=O)c2csc3c2CCCC3)no1 | i
Cc1ccc(Cn2c(CNC(=O)c3ccncc3)nc3cccnc32)cc1 | i
CCn1ncnc1C(C)NC(=O)CN1CCC(C)=N1 (configuration not stated) | i
